Measured values: PubChem BioAssay (Tox21)
Results filed as inconclusive are left out. The source made the active and inactive calls. The call rests on the fitted dose curve; in most records, active means well fitted cell-killing curve with a large enough effect in the repeat runs; inconclusive means weak or mixed curves, or effect the other way; inactive means flat fitted curve, though single readings scatter.

Assay: cAMP Responsive Elements (CRE) small molecule agonists, cell-based qHTS assay: qHTS cell viability counter screen (AID 2060914); further: nearly all actives have a fitted effect of over 50% in size
Conditions: CRE-bla HEK293T viability, CellTiter-Glo luminescence, 5 h; series mostly up to 92.4 µM; activity change, negative = cytotoxicity: at the top concentration
How it was run: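 CRE-bla HEK293T cells in 10% dialyzed FBS medium were exposed to compounds for 3 h at 37C after 18 h plating. CellTiter-Glo was then added in the same wells, and luminescence was read after 30 min at room temperature.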
On the % scale 0 is the no-effect control and ±100 the full control effect; potency means the concentration at half of the fitted maximal effect.

| SMILES | Potency | activity change, negative = cytotoxicity |
| --- | --- | --- |
| NC(=O)c1ccccc1O | inactive |  |
| O=C(O)Cc1c[nH]c2ccccc12 | inactive |  |
| CC(C)C1CCC(O)CC1 (centres undefined) |  | 1.64% (inactive) |
| CCNC(=O)NCc1cccc(Cl)c1 |  | -0.0736% [at 42.5 µM] (inactive) |
| Brc1c2ccccc2c(Br)c2ccccc12 |  | -1.97% [at 8.39 µM] (inactive) |
| CC1=CCC(=C(C)C)CC1 |  | 3.88% (inactive) |
| N#[N+]c1ccc2c(S(=O)(=O)[O-])cccc2c1O |  | -14% (inactive) |
| CC1=CCC2CC1C2(C)C (centres undefined) | inactive |  |
| NC[C@H]1O[C@H](O[C@H]2[C@H](O[C@@H]3O[C@H](CO)[C@@H](O)[C@H]3O)C(O)[C@H](N)C[C@@H]2N)[C@H](N)[C@@H](O)[C@@H]1O (some centres undefined) |  | 13.8% [at 8.39 µM] (inactive) |
| CCCOCCOCCOCCO |  | -10.7% (inactive) |
| O=C(CN1CCN(Cc2ccc3c(c2)OCO3)CC1)N1c2ccccc2Sc2ccccc21 |  | 7.01% [at 42.5 µM] (inactive) |
| O=C(O)CCC(=O)C(=O)O |  | 8.6% (inactive) |
| N#Cc1ccc(C(c2ccc(C#N)cc2)n2cncn2)cc1 |  | 3.76% [at 42.5 µM] (inactive) |
| C=CCS(=O)(=O)O |  | 12.6% (inactive) |
| O=C(O)CCCC[P+](c1ccccc1)(c1ccccc1)c1ccccc1 |  | 8.9% [at 42.5 µM] (inactive) |
| CCCCCCCCCCCCCO | inactive |  |
| NC1CCN(c2nc3c(cc2F)c(=O)c(C(=O)O)cn3-c2ccc(F)cc2F)C1 (centres undefined) |  | 2.33% [at 42.5 µM] (inactive) |
| CC(=O)CCC(C)C | inactive |  |
| CCC(C)n1ncn(-c2ccc(N3CCN(c4ccc(OC[C@H]5CO[C@](Cn6cncn6)(c6ccc(Cl)cc6Cl)O5)cc4)CC3)cc2)c1=O (some centres undefined) |  | 3.01% [at 42.5 µM] (inactive) |
| Nc1ccc2ccccc2c1S(=O)(=O)O |  | -11.9% (inactive) |

| SMILES | Potency | activity change, negative = cytotoxicity |
| --- | --- | --- |
| CC(C)CCCCCOC(=O)CS |  | -3.24% (inactive) |
| CCCCCCCCCCCCCCOS(=O)(=O)O |  | -19.1% (inactive) |
| CCCCCCCCS(=O)(=O)O |  | 15.1% (inactive) |
| CC(=C(CCOC(=O)C(C)C)SSC(CCOC(=O)C(C)C)=C(C)N(C=O)Cc1cnc(C)nc1N)N(C=O)Cc1cnc(C)nc1N |  | 0.0258% [at 42.5 µM] (inactive) |
| Nc1cc(=O)[nH]c(N)n1 |  | -4.19% [at 42.5 µM] (inactive) |
| CC1CC(=O)CC(C)(C)C1 (centres undefined) |  | 7.96% (inactive) |
| CC(C)(C)c1cc(/C=C2\SC(=N)NC2=O)cc(C(C)(C)C)c1O |  | -22.4% (inactive) |
| CO[C@@H]1[C@@H](OC(N)=O)[C@@H](O)[C@H](Oc2ccc3c(O)c(NC(=O)c4ccc(O)c(CC=C(C)C)c4)c(=O)oc3c2C)OC1(C)C |  | -8.81% [at 42.5 µM] (inactive) |
| NC(=S)N/N=C/c1cccnc1 |  | -0.506% [at 42.5 µM] (inactive) |
| O=Cc1ccc(CO)o1 | inactive |  |
| CC(C)(C)c1nnc(NS(=O)(=O)c2ccccc2)s1 |  | -3.63% [at 42.5 µM] (inactive) |
| CC(C)NC(=O)c1ccccc1N |  | 1.35% (inactive) |
| Cc1nnc(SCC2=C(C(=O)O)N3C(=O)[C@@H](NC(=O)Cn4cnnn4)[C@H]3SC2)s1 |  | -0.095% [at 42.5 µM] (inactive) |
| O=C(c1ccc(OCCN2CCCCC2)cc1)c1c(-c2ccc(O)cc2)sc2cc(O)ccc12 | inactive |  |
| CC1(C)OC[C@@H](COC(=O)CCc2ccc(OC[C@@H](O)CNCCNC(=O)N3CCOCC3)cc2)O1 |  | -0.952% [at 42.5 µM] (inactive) |
| Cc1cc(CCC(=O)OCCOCCOCCOC(=O)CCc2cc(C)c(O)c(C(C)(C)C)c2)cc(C(C)(C)C)c1O |  | -13.6% (inactive) |
| c1csc(SSc2cccs2)c1 |  | 8.7% (inactive) |
| CCCCCCCCCCCCOCCOCCOCCOCCOCCOCCOCCOCCOCCO | 29.8 µM (active) |  |
| Cc1cc(-c2ccc(N=Nc3cc(S(=O)(=O)O)c4ccccc4c3N)c(C)c2)ccc1N=Nc1cc(S(=O)(=O)O)c2ccccc2c1N |  | 0.111% (inactive) |
